Data as given in PubChem BioAssay (NCI).
This is part of a sample that, as a whole, favours compounds with a hit. Of some 79,000 tested, about 15% had one in any assay. Unmarked numbers belong to inactive results. Activity calls are given as the source filed them. Rule as the data show it: active = growth inhibition above about 70%; inactive = the rest.

Experiments:
[1] = NCI Yeast Anticancer Drug Screen. Data for the rad50 strain (AID 155);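 also: 0% = growth of vehicle-only cultures of the same strain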; conditions: S. cerevisiae rad50 strain growth inhibition; at 50.0 µM; hits give high values
In short: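 Relative growth inhibition (compound vs vehicle) was measured in yeast with a defined repair-gene alteration.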

[2] = NCI Yeast Anticancer Drug Screen. Data for the mec2-1 strain (AID 157); conditions: S. cerevisiae mec2-1 strain, at 50.0 µM, hits give high values
In short: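 Using mec2-1 yeast: add compound, measure growth, express inhibition versus vehicle-treated cultures.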

[3] = NCI Yeast Anticancer Drug Screen. Data for the sgs1 mgt1 strain (AID 161);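 also: 0% = growth of cultures given vehicle only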; conditions: S. cerevisiae sgs1 mgt1 strain, at 50.0 µM, hits give high values
In short: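 Yeast cells carrying a defined DNA-repair defect were exposed to test compounds. Growth inhibition was measured relative to vehicle-treated controls.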

[4] = NCI Yeast Anticancer Drug Screen. Data for the cln2 rad14 strain (AID 165);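 also: 0% = growth equal to vehicle treated cultures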; conditions: S. cerevisiae cln2 rad14 strain, at 50.0 µM, hits give high values
In short: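 Yeast strain cln2 rad14, bearing defects in cell cycle control and DNA repair, serves as the test system; values reflect growth inhibition compared with vehicle.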

[5] = NCI Yeast Anticancer Drug Screen. Data for the bub3 strain (AID 167); conditions: S. cerevisiae bub3 mutant strain, at 50.0 µM, hits give high values
In short: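 Screening used yeast with an engineered genetic alteration affecting cell cycle control. Compound-exposed cultures were compared with vehicle cultures, and reduced growth was taken as inhibition.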

[6] = NCI Yeast Anticancer Drug Screen. Data for the mlh1 rad18 strain (AID 175); conditions: S. cerevisiae mlh1 rad18 strain growth inhibition; at 50.0 µM; hits give high values
In short: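 Steps: expose repair-defective yeast to compound; measure growth; express inhibition against vehicle-treated controls.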

SMILES	growth inhibition [1]	growth inhibition [2]	growth inhibition [3]	growth inhibition [4]	growth inhibition [5]	growth inhibition [6]
O=[N+]([O-])c1ccc(/C=C/c2cc(-c3ccccc3)nc3ccc4ccccc4c23)cc1	-11.1%	5.1%	9.9%	3.2%	-11.9%	4.5%
CSc1ncnc2c1ncn2CC(=O)C1CCC2C3CCC4=CC(=O)CCC4(C)C3CCC12C (stereo not drawn)	7%	-48.2%	-1.9%	-29.6%	-28.9%	16.4%
OC(c1cc2ccccc2c2ccccc12)C1CCCCN1 (stereo not drawn)	21.9%	16.9%	43.8%	13.2%	20%	36.2%
O=P(c1ccccc1)(c1ccccc1)c1ccccc1OCc1cccc(COc2ccccc2P(=O)(c2ccccc2)c2ccccc2)n1	-7.05%	-7.5%	-11.7%	-21.9%	-2.6%	31.1%
Clc1ccccc1Nc1c2ccccc2nc2ccccc12	94.5% (active)	98.1% (active)	85.1% (active)	96.3% (active)	88.7% (active)	97.7% (active)
Cc1nnc(N/N=C/c2ccccc2)n1/N=C\c1ccccc1	8.05%	17.1%	-5.8%	10.2%	4.85%	-25.4%
CCCCCCCCCCCCCCCCS(=O)(=O)N/N=C(/c1ccc(OC)c(OC)c1)N1CCCCC1	-24.9%	-28.8%	8.6%	1.45%	-18.1%	-7%
Cc1ccc2c(ccc3nnc(C)n32)c1	9.15%	4.05%	4.65%	-2.95%	2.75%	10.8%
CC(C)CCCC(C)C1CCC2C3CC=C4CC(O[N+](=O)[O-])CCC4(C)C3CCC12C (stereo not drawn)	-24.8%	-6%	-17.1%	-13.8%	-5.15%	17.9%
O=C(/C(=C(/[O-])C(F)(F)F)[n+]1cccc2ccccc21)C(F)(F)F	-8.6%	-4.65%	-11.2%	-10.4%	-1.4%	5.2%
O=S(=O)(O)c1ccc(OCCCCCCCCCCOc2ccc(S(=O)(=O)O)cc2)cc1	-14.6%	9.15%	-9.6%	0.7%	-5.35%	-8.1%
Cc1ccc(/C=N/NC(N)=S)c(C)c1	8.5%	-25.4%	17.3%	-30.9%	7.15%	16.6%
CN(C)/C=N/NC(=O)C(O)c1ccccc1 (stereo not drawn)	10.3%	2.2%	4.45%	18.2%	34.4%	-19.6%
Cc1csc2nc(-c3ccccc3)[nH]c(=S)c12	5.5%	6.4%	10.9%	-22.8%	-4.8%	6.75%
Cc1ccc(C)c(NC(=O)/C=N/O)c1	1%	-5.95%	18.5%	12.4%	2.3%	1%
CC1=NN(C(=O)Cc2ccccc2)C(=O)/C1=C\c1ccccc1O	-10.1%	-39%	-43.2%	-5.7%	-26.2%	-39.9%
O=c1[nH]c2cc([N+](=O)[O-])ccc2nc1/C(=N/Nc1ccccc1)C(O)c1ccc(Cl)cc1Cl (stereo not drawn)	41%	3.6%	-11.6%	-20.2%	-7.3%	34.7%
O=C(Nc1cccc(O)c1)Nc1ccc(Cl)cc1[N+](=O)[O-]	98.2% (active)	99.3% (active)	99.2% (active)	97.5% (active)	83% (active)	97.8% (active)
OCC1NC(CO)C(O)C1O (stereo not drawn)	6.5%	8.1%	6.5%	1.05%	9.2%	11.2%

SMILES	growth inhibition [1]	growth inhibition [2]	growth inhibition [3]	growth inhibition [4]	growth inhibition [5]	growth inhibition [6]
S=C(NCCCN1Cc2ccccc2C1)Nc1ccccc1	15.4%	-4.1%	3.15%	-16.1%	4.85%	-10.6%
CC(C)(C)NC(=O)CCC1C(C(=O)NC(C)(C)C)C2(Cl)C(Cl)=C(Cl)C1(Cl)C2(Cl)Cl (stereo not drawn)	6.2%	12%	1.6%	9.8%	15.6%	-2.05%
O=C(O)C1C2CCC3C(C(=O)O)C3C21 (stereo not drawn)	-2.7%	18.6%	-4.95%	-40.2%	11.7%	-0.8%
Cc1nc(N)nc(C)c1Cl	-2.15%	3.4%	3.85%	5.2%	-5.9%	-1.85%
O=C(O)c1cc(N=Nc2ccc([N+](=O)[O-])cc2S(=O)(=O)O)ccc1O	-6%	-2.35%	24.3%	16.1%	-19.8%	-9.75%
CC(=O)CC(=O)NCC#N	27.9%	15.8%	23.9%	25.6%	11.8%	24.6%
NNC(=O)c1oc2ccccc2c1CN(CCO)CCO	3.75%	-2.4%	3.45%	-2.45%	-1.15%	-5.1%
CC(=O)CC(=O)Nc1ccccc1Cl	19.4%	-4.6%	24.2%	-5.75%	-4.9%	16.4%
CN1Cc2ccccc2C1	0.75%	-3.5%	1.7%	10.4%	17.4%	5.55%
Cc1cc(C)nc(N(C)CCN2CCCCC2)c1	-6.5%	-3.1%	3.4%	-25.1%	5.45%	-5.85%
Cc1ccc(CCOC(=O)Nc2ccccc2)cc1	-7.55%	6.4%	-3.25%	-13.1%	1.8%	17.2%
COC1=C(C(=O)OC(C)(C)C)[C@]2(C)C(C(=O)OC(C)(C)C)C(OC)=C(C(=O)OC(C)(C)C)[C@]2(C)C1C(=O)OC(C)(C)C (stereo partly drawn)	30.6%	15.4%	22.8%	17.6%	-3.25%	29.9%
N#CCN(CCc1ccccc1)CCc1ccccc1	8.35%	-9.95%	13.2%	-17.6%	-0.35%	34.1%
Cc1cc([N+](=O)[O-])ccc1N=Nc1ccc([N+](=O)[O-])cc1C	-0.6%	-1.9%	1.2%	-49.1%	5.4%	-8.65%
NC(=O)CSc1ccccc1	8%	2.1%	9.8%	10.1%	-4.5%	-8.6%
CCOC(=O)c1cc(C)nc(Cl)c1[N+](=O)[O-]	19.4%	5.9%	4.35%	0.65%	-3.45%	6.95%
CN1CCC(c2ccccc2)(c2ccccc2)C(O)C1 (stereo not drawn)	1.15%	-0.45%	13.7%	4.35%	3.3%	4.7%
O=C1c2ccccc2C(=O)N1CCCO	-4.55%	-1.9%	-15.4%	-23.8%	-17.7%	8.9%
CCS(=O)(=O)/C=C/c1ccco1	28.3%	-18.6%	5.45%	-36.9%	19.6%	-14.9%
